# Most compounds without a hit are left out; they make up all but 2.3% or so of the library.
# CHRM1 PAM – positive allosteric modulators of human M1 muscarinic receptor; P11229; CHO-K1 hM1, Fluo-8 calcium fluorescence, ACh EC20; 0% = ACh EC20, 100% = maximal ACh; activation, % at 3 µM; 360,000 tested, 0.088% active; in the data active = activation above about 19%, passing the limit was not always enough
# Target sequence (P11229 whole entry, looked up): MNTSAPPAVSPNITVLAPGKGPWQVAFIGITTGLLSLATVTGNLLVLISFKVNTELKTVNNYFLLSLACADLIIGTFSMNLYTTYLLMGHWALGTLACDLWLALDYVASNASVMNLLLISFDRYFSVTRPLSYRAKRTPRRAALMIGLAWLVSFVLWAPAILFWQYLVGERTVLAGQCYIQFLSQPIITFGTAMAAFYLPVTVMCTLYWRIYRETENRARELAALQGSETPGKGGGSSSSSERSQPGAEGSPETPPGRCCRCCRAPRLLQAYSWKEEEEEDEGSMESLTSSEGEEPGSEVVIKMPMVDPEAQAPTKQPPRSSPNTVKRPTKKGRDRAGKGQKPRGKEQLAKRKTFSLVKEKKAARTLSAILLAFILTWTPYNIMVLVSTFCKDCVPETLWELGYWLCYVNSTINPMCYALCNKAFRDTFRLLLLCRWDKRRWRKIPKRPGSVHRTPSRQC
# M1 antag – antagonists of human M1 muscarinic receptor; P11229; CHO-K1 hM1, Fluo-8 calcium fluorescence, ACh EC80 antagonist; inhibition, % at 3 µM; 360,000 tested, 1.3% active; AID 588852;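 active = percent inhibition above its own plate's cutoff, namely the mean of that plate's compound wells plus 3 SD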;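 also: peak over basal fluorescence ratio during 140 s after agonist addition; 0% = ACh EC80 plus DMSO and 100% = DMSO alone without agonist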
# CHO-K1 Ca antag – M1 antagonist counterscreen hit in parental CHO-K1 cells. inhibition, % at 3 µM. AID 602250. 360,000 tested, 0.6% active. ATP-induced calcium, Fluo-8 fluorescence;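 active = inhibition above a per-plate cutoff, the plate's mean sample inhibition plus 3 SD, cut at about 24% in these data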;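 also: 0% = DMSO plus EC80 ATP and 100% = DMSO alone without ATP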
# M1 ag parental – counter-screen for M1 agonists: effect in parental CHO-K1 cells; 360,000 tested, 0.48% active; AID 602248; Fluo-8 calcium fluorescence; scaled to maximal ATP response, vehicle zero; activation, % at 3 µM; in the data active = activation above about 15%;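 also: untransfected CHO-K1 host cells lacking M1 receptor as counterscreen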
# M1 ag – agonists of human M1 muscarinic receptor; P11229; CHO-K1 hM1, Fluo-8 calcium fluorescence, agonist mode; 0% DMSO, 100% acetylcholine EC100; activation, % at 3 µM; 360,000 tested, 0.33% active; AID 588814;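 active = activation above the run's mean compound activation plus 3 SD, cut at about 16% in these data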;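 also: peak over basal fluorescence ratio within a 140 s kinetic read after compound addition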
# M1 PAM parental – M1 PAM counterscreen hit in parental CHO-K1 cells. ATP EC20, Fluo-8 calcium fluorescence; 0% at ATP EC20, 100% at ATP max. activation, % at 3 µM. 360,000 tested, 0.02% active;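 active = activation above the run cutoff, the mean activation of all test compounds plus 3 SD, cut at about 40% in these data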;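 also: peak over basal fluorescence ratio in a 140 s read after ATP addition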
# Starred values were filed as active, the others as inactive; . = not tested or not shown.
SMILES,CHRM1 PAM,M1 antag,CHO-K1 Ca antag,M1 ag parental,M1 ag,M1 PAM parental
O=C(NC(=S)NNC(=O)[C@H]1C[C@@H]1c1ccccc1)c1ccc(F)cc1,-3,4,-1,4,0,9
O=C(CN1CCN(S(=O)(=O)c2ccc(Br)cc2)CC1)Nc1ccc2c(c1)OCO2,3,-31,0,22*,4,21
Cc1ccc(OCCSc2nc3ccccc3n2CC(=O)O)cc1C,3,-5,3,0,-2,-8
CCc1nc2ccc(C(=O)NCCOc3ccc(OC)cc3)cn2c1N(C)CCCc1ccccc1,-18,35*,-1,0,-7,9
Cc1nc2ccccc2c2oc(C(=O)Nc3ccc(C(C)C)cc3)cc12,1,10,25*,0,-4,-12
CC1CCC(C(C)C)C(OCC(O)C[N+]2(C)CCCCC2)C1 (stereo not given),-23,76*,0,0,-6,-6
COCc1ccc(CN2CCCC(CCC(=O)NCc3ccc(C)o3)C2)o1 (stereo not given),1,7,-14,1,-4,17
O=C1NC(=S)SC1=Cc1ccccc1Cl,-2,0,-18,8,0,0
Cc1nc(N)nc(N)c1-c1ccc(Cl)c(Cl)c1,-28,46*,-18,5,-5,27
CCc1ccc(N(CC(=O)NC(C)C)C(=O)CCC(=O)Nc2ccccn2)cc1,10,-7,-8,1,-3,15
CCN(CC)c1ccc2cc(C=O)c(=O)oc2c1,-18,19,11,26*,53*,-5
COC(=O)[C@]12CCCCC=C1N(Cc1cccc3ccccc13)C(=O)[C@H](CC(=O)NCC13CC4CC(CC(C4)C1)C3)C2,.,.,-4,1,.,-10
O=C(NC1CCCCC1)N1CCN(c2ccc(Cl)cc2)CC1,0,5,-10,12,1,6
CCC1c2ccc(C)n2CCN1C(=O)Nc1ccc(F)cc1 (stereo not given),-3,6,26*,7,-3,-7
N#Cc1c(N2CCOCC2)nc(-c2ccco2)c2c1CCCC2,-1,13,25*,1,-2,-7
Cc1cc(CN2CCCC(N3CCc4ccccc4C3)C2)cc(C)c1O (stereo not given),-9,-4,-18,1,-10,-4
Cn1c(CCC(=O)OCC(=O)Nc2ccc(Oc3ccccc3)cc2)nc(=O)c2ccccc21,-29,37*,0,1,-11,10
CC(=O)c1c(C)[nH]c(C(=O)Nc2cccc(C(F)(F)F)c2)c1C,-16,25*,4,18*,3,-11
COc1ccc(C(=O)N2CCN(S(=O)(=O)c3ccc(F)cc3)CC2)cc1OC,12,-6,9,20*,-8,7
O=C(c1ccc(COc2ccc(Br)cc2)o1)N1N=C(C(F)F)CC1(O)C(F)F (stereo not given),-25,33*,-23,4,-7,7
O=C(COC(=O)/C=C/C(=O)OCC(=O)NC12CC3CC(CC(C3)C1)C2)NC12CC3CC(CC(C3)C1)C2,9,-6,-12,0,-6,15
O=C(/C=C/c1ccc(Cl)c([N+](=O)[O-])c1)Nc1ccc(NC(=O)c2ccco2)cc1,-3,2,12,1,-3,-8
CCN(CC)c1ccc(C(=O)O)cc1,-5,10,25*,0,-6,-13
O=C(O)c1cccc(CN2C(=O)c3ccccc3C2=O)c1,11,-1,11,-1,1,-11
CCCCCCCCCC[n+]1cccc(C(=O)N(CC)CC)c1,-25,42*,-3,0,-9,9
SMILES,CHRM1 PAM,M1 antag,CHO-K1 Ca antag,M1 ag parental,M1 ag,M1 PAM parental
CC1(C(=O)Nc2ccc3c(c2)OCO3)CCN1C(=O)Cc1ccc(-c2ccccc2)cc1 (stereo not given),-17,38*,8,10,7,16
C=CCc1cc(Cl)ccc1OCCCNC(C)C,-9,13,-2,2,-12,21
COc1ccc(CCN(/C=C2\Sc3ccccc3C2=O)C(C)=O)cc1OC,20,-20,-2,0,0,-17
Cc1ccccc1C(=O)N1CCN(c2ccc(NC(=O)c3ccc4c(c3)OCCO4)cc2)CC1,-16,18,0,19*,4,-15
O=C1NC(=O)/C(=C\c2cn(CC(=O)N3CCOCC3)c3ccccc23)S1,-11,18,5,0,-5,-18
COc1cc(OC)cc(C(=O)NCC(=O)NC(C)c2ccccc2)c1 (stereo not given),6,75*,8,0,1,-7
C#CCOCCOCCOCCNc1nc(N2CCN(C(=O)CCCCCCCCCCNC(=O)[C@@H](CCC(=O)O)n3cc(CCCCCN)nn3)CC2)nc(N2CCN(C(=O)CCCCCCCCCCNC(=O)[C@H](CCCCN)n3cc(C[C@@H](C)CC)nn3)CC2)n1,-16,10,-12,3,20*,5
CCc1nc2ccc(C(=O)NCCCn3ccnc3)cn2c1N(CC)C(=O)NCCc1ccccc1,5,-11,-2,0,-4,6
COc1ccc(NC(=O)C2(C)Cc3c(-c4cccc(C(F)(F)F)c4)ccnc3O2)cn1 (stereo not given),3,0,-6,0,-4,13
Cc1ccc(-c2nn(-c3ccccc3)cc2CC(=S)N2CCOCC2)cc1,3,-11,-14,0,-5,0
CC(Sc1ncn[nH]1)C(=O)c1c(N)n(C)c(=O)n(C)c1=O (stereo not given),10,6,5,0,8,-2
COC(=O)c1ccc(NC(=O)Nc2ccc(F)cc2)cc1,-3,13,19,9,1,7
O=C(NCCCn1ccnc1)C1c2ccccc2Oc2ccccc21,-25,24*,13,0,-6,19
O=[N+]([O-])c1ccc(C[n+]2cccc3c4ccccc4ccc32)cc1,0,1,-16,2,-5,21
O=C1CN(C(=O)c2cc3ccccc3oc2=O)C(c2ccc(F)cc2)c2cc(F)ccc2N1 (stereo not given),-6,8,25*,1,0,-6
Nc1[nH]c(C(=O)c2ccccc2)c(-c2ccccc2Br)c1C(=O)c1ccccc1,.,.,-22,1,.,42*
O=C(CN(C1CCCCC1)S(=O)(=O)c1ccccc1)N1CCCC1,8,-6,-18,0,-2,4
CCN(CC)c1ccc2cc(-c3nnc(-c4ccncc4)o3)c(=O)oc2c1,-4,8,5,19*,22*,16
C=CCN(c1ccccc1)S(=O)(=O)c1cccc(C(=O)NCC(c2ccccc2OC)N2CCCC2)c1 (stereo not given),-24,50*,-14,-1,-8,-10
Cc1ccc(S(=O)(=O)N2CCC(C(=O)OCCOc3ccccc3)CC2)cc1C,-16,19*,6,1,-3,-4
CN(C)S(=O)(=O)N1CCC(Oc2cccc(C(=O)NC3CCCCCC3)c2)CC1,-9,22,17,15*,1,-6
